# According to ChEMBL document CHEMBL4513216, “Probing the Open Global Health Chemical Diversity Library for Multistage-Active Starting Points for Next-Generation Antimalarials” (ACS Infect Dis, 2020):
# Screen size: about 69,000 compounds; about 8,600 (12%) showed an effect of 50% or more. The sample holds strong results, similar compounds and a random draw of the others, so the mix is not that of the screen.
# Test system: Plasmodium berghei
# Test: Screen against P. berghei liver stage (PbLuc), transformed with Luciferase, at 10uM
# Format: functional, HepG2
# Settings: tested at 10 uM
row,SMILES,INHIBITION
1,CNC(=O)NC(=O)CCN1CCN(c2nccs2)CC1,11.9%
2,CCc1noc(CN2CCC(NC(=O)c3ccc(C)s3)CC2)n1,-30%
3,CC(C)C1CN(C(=O)c2cn3cc(Cl)cnc3n2)CCCN1CC1CC1 (centres undefined),60.3%
4,Cc1ccccc1[C@@H]1CN(Cc2c(C)noc2C)C[C@H]1C(=O)O,2.25%
5,O=C(C1CCOCC1)N1CCc2onc(COc3cccnc3)c2C1,46.2%
6,CCc1cnc(C)nc1NCCSc1nnc(C)n1CC,55.7%
7,Cn1cc(CN(Cc2ccccc2)CC(O)c2cccs2)cn1 (centres undefined),-58.4%
8,Nc1nccnc1CC1CCCN(Cc2c[nH]c3ccccc23)C1 (centres undefined),24.8%
9,O=C(CCn1ccc2ccccc21)N1CCN(Cc2cccnc2)CC1,64.9%
10,COc1ccc(OCC2CCCN(c3nc(CO)cs3)C2)cc1 (centres undefined),-3.43%
11,OCCN(Cc1ccncc1)CC1(c2ccc(Cl)cc2)CCCC1,18.3%
12,Cc1cc(NC(=O)NCc2cccnc2OC2CCCC2)n(C)n1,50.3%
13,CC(C)OCCOCc1cccc(NC(=O)NCC(=O)N(C)C)c1,44.4%
14,CC(Cn1cccn1)NC(=O)NCCc1cnn(C)c1 (centres undefined),49.6%
15,Cc1noc(C)c1-c1cncc(C2CCCN2Cc2cn(C)cn2)n1 (centres undefined),26.8%
16,CCC[C@@H]1CN(c2ncnc3ccsc23)C[C@H]1NS(C)(=O)=O,-3.58%
17,CCN(CC)S(=O)(=O)N(Cc1cccc(C)c1)Cc1ccccn1,9.63%
18,COc1ccc(CNC(=O)Nc2cccnc2N2CCCC2)cc1OC,31.2%
19,CN1CCCC1CNC(=O)CCCOc1ccc(Br)cc1 (centres undefined),-62.6%
20,CC(C)N(Cc1cccnc1)C(=O)CSc1ccc(C#N)cc1,2.82%
21,COc1c(C)cnc(CSc2nnc(C)s2)c1C,-40.3%
22,CCn1ccnc1CN1CCN(CCOc2ccccc2OC)CC1,27.1%

row,SMILES,INHIBITION
1,Cc1ccnc(C2CCN(C(=O)c3cnn(C)c3)C2)n1 (centres undefined),48.4%
2,Cc1ncsc1CN1CCn2nc(CCC(=O)N3CCCC3)cc2C1,14.9%
3,CCc1noc(CNCCn2cc(C)cn2)n1,-9.37%
4,COc1ccc(C(N)=O)cc1NCc1ncc(C(C)(C)C)o1,15.7%
5,COCCNC(=O)c1cc2c(c3ccccc3n2C)n1C(=O)N(C)C,36.9%
6,COc1ccc(OC)c(C(C)NC(=O)c2nn(C)c(C)c2Br)c1 (centres undefined),-1.84%
7,CN(Cc1nc(Cc2ccccc2F)no1)CC1Cc2ccccc2O1 (centres undefined),52%
8,O=C(C1CCCC1)N1CCC(C2CCN(Cc3ccc(Cl)cc3)C2)CC1 (centres undefined),67.3%
9,CC(NC(=O)CCc1ccsc1)c1ccc2c(c1)NC(=O)CO2 (centres undefined),1.223%
10,COc1cccc(C(=O)N2CCN(C(=O)CCn3ccnc3)CC2)c1,55%
11,CCC1=N[C@@]2(CC[C@@H]3CN(C(=O)Nc4ccccc4)C[C@@H]32)C(=O)N1C,26.3%
12,CC(C)CS(=O)(=O)CCNc1ncccn1,10.3%
13,Cc1ccc(CN2C(=O)CCC2C(=O)Nc2cnn(C)c2)o1 (centres undefined),36.7%
14,CC1CN(Cc2cnn(C)c2)CCN1c1ccc2nncn2n1 (centres undefined),10%
15,CCOC(=O)COC1CCN(C(C)=O)CC(=O)N(C)c2ccccc21 (centres undefined),22.2%
16,CN(C)Cc1nnn2c1CN(Cc1cccnc1)CCC2,-21.1%
17,CCN(C)C(C(=O)Nc1ccc2c(c1)CCC(=O)N2)c1ccccc1 (centres undefined),36.3%
18,O=c1c(NCCCO)c(N2CCN(c3ccccc3)CC2)c1=O,44.9%
19,CCCS(=O)(=O)N1C[C@@H]2C[C@H](C(=O)N3CCN(C)CC3)[C@H](C1)O2,21.1%
20,CCCNC(=O)c1ncn2c1CN(CC(C)C)S(=O)(=O)c1ccccc1-2,57.9%
21,CSc1ccc(-c2noc(CN(CC(C)C)CC(C)C)n2)cc1,65.8%
22,COc1cc2c(cc1CNC(=O)Cc1ccc(C)nc1)OC(C)C2 (centres undefined),-25.3%

row,SMILES,INHIBITION
1,CCOC(C)c1noc(CN2CCN(CC3CCCC3)CC2)n1 (centres undefined),28%
2,Cc1ccc(N2CCCC(NCc3c(C)noc3C)C2)nn1 (centres undefined),-89%
3,Cn1ccnc1CN(Cc1ccccn1)Cc1ccccc1Cl,79.6%
4,COc1ccc(NC(=O)N(CC2CCOC2)C2CC2)cn1 (centres undefined),12.85%
5,CCCOc1cc(CNC(=O)Nc2ccccn2)ccn1,3.87%
6,COCCCNc1nccc(-c2c[nH][nH]c2=O)n1,15.2%
7,CN(C)CC(=O)N1CCC2(CCc3ccc(-c4ccncc4)cc32)CC1,21.6%
8,CC(C)N1CCC(Cc2cc(-c3cccc(C(=O)O)c3)ncn2)CC1,23.4%
9,Cc1cc(N(C)C)nc(N2CCn3c(nnc3C(C)C)C2)n1,52.2%
10,CC(=O)NCc1nnc2n1CCN(Cc1cccs1)C2,76.2%
11,CN1CCN(CCCN(C)S(=O)(=O)C2CCCCC2)CC1,43.2%
12,O=C(NCC1CC1)C1CSCN1S(=O)(=O)c1cc(F)cc(F)c1 (centres undefined),27.7%
13,CN1C(=O)CO[C@H](c2ccc(NC(=O)c3cccc(F)c3)cc2)[C@H]1CO,38.1%
14,CCCC(C)C(=O)Nc1ccc(OC)nc1N1CCN(C(C)=O)CC1 (centres undefined),29.4%
15,COc1ccccc1OC1CN(C(=O)c2c(C)nc3ccc(C)cn23)C1,86.8%
16,CS(=O)(=O)c1cnc(C2CCCC2)nc1C1CCCNC1 (centres undefined),16.5%
17,CCc1nc(C2CCCN(C(=O)CC3CCOCC3)C2)no1 (centres undefined),-2.19%
18,O=C(Cn1cnc2sccc2c1=O)NCCCc1nnc2ccccn12,28.3%
19,Cc1cc(-c2cnc(N3CCNC(=O)C3)nc2-c2ccncc2)on1,50.8%
20,CSC1(CNC(=O)CCc2ccc(Cl)s2)CCOCC1,-19.1%
21,O=C(CSC1CCc2ccccc2NC1=O)NC1CC1 (centres undefined),-41.4%
22,Cc1nc(C2CCNC2)nc2c1CCC(=O)N2CC(C)C (centres undefined),25.65%

row,SMILES,INHIBITION
1,CC(=O)Nn1c(C)cc(CN2CCC(C(=O)N3CCCC3)CC2)c1C,52.8%
2,Cn1ccc(C(=O)N2CCOC3(COCCN(CC4CC4)C3)C2)n1 (centres undefined),-25.1%
3,CC1COCCN1Cc1nc(-c2ccc(Br)s2)no1 (centres undefined),-50.8%
4,O=C(C1CCCCC1)N1CCC2(CCCN2CC2CC2)CC1,50.7%
5,Cc1noc(C)c1-c1cncc(C2CCCN2Cc2nccs2)n1 (centres undefined),15.9%
6,CC(C)Cc1nc(CN2CCC(NC(=O)c3cccs3)CC2)no1,24.2%
7,CC(C#N)CSc1ccccc1NCC(=O)Nc1ccc(F)cc1 (centres undefined),11.1%
8,COCCN1CC[C@H]2OCC[C@@H](C(=O)N3CCCO3)[C@H]2C1,1.9%
9,O=C(Nc1ccc(Cl)cc1)c1nn(C2CCS(=O)(=O)C2)c2c1CCCC2 (centres undefined),26.7%
10,CCn1cc(CN2CCCN(C(=O)CCc3cccs3)CC2)cn1,11.4%
11,O=C(Cn1cc(-c2ccccc2)ncc1=O)Nc1nc(C2CC2)n[nH]1,33.7%
12,COCCCN(Cc1ccccn1)S(=O)(=O)Cc1ccccc1,46.1%
13,COc1ccc(CNC(C)Cn2cccn2)cc1OC (centres undefined),27.8%
14,Cc1cc(-c2cnc(N3CCN(C)CC3)nc2-c2ccc(C)s2)on1,69.4%
15,CN(C)C(=O)N1CCc2onc(C(=O)Nc3cccnc3)c2C1,-40.5%
16,C[S+]([O-])CCNC(=O)N1CCSC(C)(C)C1 (centres undefined),25.4%
17,O=C(CN1CCOC(c2ccc(Cl)s2)C1)NCc1ccco1 (centres undefined),52.8%
18,C[C@@H]1C[C@H](C(F)(F)F)n2nc(C3CCN(C(=O)C(C)(C)C)CC3)cc2N1,8.72%
19,COc1cccc(CN(Cc2ccco2)Cc2cnc(C)n2C)c1,65.7%
20,CNS(=O)(=O)CC(=O)N(C1CC1)C1Cc2ccccc2C1,32%
21,COc1ccc(NC(=O)CCNc2ncccn2)cn1,61%
22,CCOc1ccc(C#N)cc1NCC(=O)Nc1cc(C)no1,7.7%

row,SMILES,INHIBITION
1,CC(C)(C)c1nnc2n1C(C(=O)N1CCOCC1)CC2 (centres undefined),-3.93%
2,CCC(=O)N1CCC2(CC1)COc1ccccc1S(=O)(=O)N(C)C2,-0.182%
3,c1cncc(CN(Cc2ccc3c(c2)OCCO3)CC2CCCO2)c1 (centres undefined),-2.98%
4,Cn1c2c(c(=O)n1C)CN(C(=O)c1ccncc1F)CCC2,25.8%
5,CN(Cc1cn2ccccc2n1)C1CCCN(c2cccnn2)C1 (centres undefined),16.7%
6,CC(C)S(=O)(=O)N1CCC(c2cc3n(n2)[C@@H](C(F)(F)F)C[C@@H](C)N3)C1 (some centres undefined),27.3%
7,Cc1noc(C)c1C1CCCN1C(=O)CN1C(=O)OC(C)(C)C1=O (centres undefined),40.7%
8,CS(=O)(=O)c1ccc(CN2C[C@@H]3CC[C@H]2CN(c2ncccn2)C3)cc1,74.1%
9,Cc1ccc(NCC2(O)CCNCC2)cc1C,23.1%
10,CN(C)Cc1cnn(-c2ccccc2C(=O)N(C)Cc2ccccc2)c1,-52.6%
11,CC[C@@]1(O)CCN(C(=O)c2ccc(CN3CCCCCC3)cc2)C[C@H]1O,3.03%
12,Cc1nc(CN2C[C@@H]3CN(C(=O)C4CC4)C[C@@H]3C2=O)cs1,42.6%
13,COc1ccc(OC)c(CNC2CCCc3nc(N(C)C)ncc32)c1 (centres undefined),37.6%
14,CS(=O)(=O)N1CCC2(CC1)CC(NCc1ccco1)c1ccccc12 (centres undefined),66.6%
15,Cc1cc(NC(=O)CN2CCOC(CN(C)C)C2)n(C)n1 (centres undefined),4.35%
16,Cn1ncc(N2CCC(CNC3CC(c4ccccc4)C3)CC2)cc1=O (centres undefined),63.7%
17,CC(CO)NC(=O)Nc1ccc(S(C)(=O)=O)nc1 (centres undefined),-38.695%
18,O=c1[nH]cccc1-c1nccc(C2(c3ccccc3Cl)CCNCC2)n1,33%
19,CS(=O)(=O)c1ccccc1C(=O)NCC1Cc2ccccc2O1 (centres undefined),-9.76%
20,CN(CC(=O)NCC(F)(F)F)Cc1cccc2c1OCCO2,44.7%
21,O=c1[nH]c2cn(-c3ccc(Br)cc3)c(=O)n2[nH]1,31.6%
